The nature of experiment [1]: qHTS assay for small molecule agonists of the p53 signaling pathway (AID 651631; calls by dose curve; note: nearly all actives have a fitted effect of over 15% in size; note: potency is the fitted concentration of half-maximal effect). The procedure, abridged:
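Read-out is beta-lactamase FRET fluorescence measured 2 h after substrate addition at room temperature, in HCT-116 cells with a p53 response element-driven reporter exposed to compounds for 16 h at 37 °C.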

Experiment [2] is described as follows: qHTS assay for small molecules that induce genotoxicity in human embryonic kidney cells expressing luciferase-tagged ATAD5 (AID 651632). Note: nearly all actives have a fitted effect of over 15% in size. The method in brief:
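Increased luciferase signal from ATAD5-tagged reporter cells indicates DNA-damage-driven ATAD5 induction. HEK293T cells are treated for 16 hr at 37C before detection with Amplite.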
A general note: qHTS replaces the single test concentration by a dilution series.

Experiment [3] can be described thus: qHTS assay for small molecule agonists of the p53 signaling pathway - cell viability (AID 651633; calls by dose curve; note: nearly all actives have a fitted effect of over 30% in size; note: potency is the fitted concentration of half-maximal effect). The procedure, abridged:
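Viability counter-read: CellTiter-Glo luminescence (30 min, room temperature) in the same p53RE-bla plates. These plates had been exposed to compounds for 16 h at 37 C.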

Experiment [4] can be described thus: qHTS assay for small molecule disruptors of the mitochondrial membrane potential (AID 720635). Note: potency is the fitted concentration of half-maximal effect. The method in brief: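 Mitochondrial membrane potential tracked with Mito-MPS dye, red aggregates (ex 540/em 590 nm) against green monomers (ex 490/em 535 nm). Compound treatment 1 hr at 37C, dye 30 min in HepG2.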
Experiment [5] is described as follows: qHTS assay to test for compound auto fluorescence at 590 nm (red) in HepG2 cells (AID 720674). The procedure, abridged: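 1 hr compound incubation on HepG2 cells, 37 C, 5% CO2; plate read ex 540 nm / em 590 nm; intensities reported as Rose Bengal sodium equivalents.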
A short description of experiment [6]: qHTS assay to test for compound auto fluorescence at 535 nm (green) in HepG2 cells (AID 720675).
Experiment [7] in a line: qHTS assay to test for compound auto fluorescence at 460 nm (blue) in HEK293 cells (AID 720678). The method in brief:
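Intrinsic compound fluorescence is recorded in live HEK293 cultures after overnight incubation at 37C, 5% CO2, using excitation 405 nm and emission 460 nm. Values are referenced to triamterene.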

Experiment [8] in a line: qHTS assay to test for compound auto fluorescence at 590 nm (red) in HEK293 cells (AID 720679). The method in brief:
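Red autofluorescence, HEK293 cells: 2,000 cells/well; attach 4-5 hr 37C; add 23 nL cpd or DMSO; incubate o/n 37C 5% CO2; read Ex540/Em590; Rose Bengal sodium reference.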

Experiment [9] is described as follows: qHTS assay to test for compound auto fluorescence at 535 nm (green) in HEK293 cells (AID 720680).
Experiment [10] is described as follows: qHTS assay to test for compound auto fluorescence at 460 nm (blue) in HEK293 cell free culture (AID 720681). The procedure, abridged: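 Blue fluorescence (Ex 405/Em 460 nm, triamterene-equivalent) was read immediately after pin transfer of compound or DMSO into medium (DMEM, 10% FBS) without cells.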
The nature of experiment [11]: qHTS assay to test for compound auto fluorescence at 535 nm (green) in HEK293 cell free culture (AID 720682). The procedure, abridged:
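Fluorescein serves as the green reference fluorophore; each compound's intrinsic emission at 535 nm (excitation 485 nm) is reported as an equivalent amount of that dye, measured in serum-containing DMEM without cells.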

Experiment [12] can be described thus: qHTS assay to test for compound auto fluorescence at 590 nm (red) in HEK293 cell free culture (AID 720683). The procedure, abridged:
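Red-channel autofluorescence of compounds in culture medium (DMEM, 10% FBS), no cells, measured at 540/590 nm. Rose Bengal sodium is the reference fluorophore for equivalence.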

Experiment [13] can be described thus: qHTS assay to test for compound auto fluorescence at 590 nm (red) in HepG2 cell free culture (AID 720684). The method in brief:
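Plate contents were MEM with 10% FBS plus test compound or DMSO, no cells. Fluorescence was recorded with 540 nm excitation and 590 nm emission.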

The nature of experiment [14]: qHTS assay to test for compound auto fluorescence at 535 nm (green) in HepG2 cell free culture (AID 720686).
A short description of experiment [15]: qHTS assay to test for compound auto fluorescence at 460 nm (blue) in HepG2 cells (AID 720687). The procedure, abridged:
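Blue-channel autofluorescence (Ex/Em 405/460 nm, triamterene-equivalent) was measured after 1 hr compound exposure at 37 C, 5% CO2. Cells were HepG2, plated overnight at 37 C in MEM plus 10% FBS.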

Experiment [16] in a line: qHTS assay for small molecules that induce genotoxicity in human embryonic kidney cells expressing luciferase-tagged ATAD5 - cell viability (AID 651634; calls by dose curve; note: nearly all actives have a fitted effect of over 25% in size). The method in brief: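 Cytotoxicity counterscreen in HEK293T cells bearing an ATAD5-luciferase reporter: live-cell protease activity measured by CellTiter-Fluor fluorescence after 15.5 hr compound exposure.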
Experiment [17] can be described thus: qHTS assay for small molecule disruptors of the mitochondrial membrane potential - cell viability (AID 720634; calls by dose curve;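 note: human HepG2 liver cancer cells; series mostly up to about 83 µM; nearly all actives have a fitted effect of over 20% in size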). The procedure, abridged:
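After overnight attachment at 37 C, HepG2 cells received compound or DMSO vehicle for 1 hr. Viability is then taken from ATP-driven luminescence following a 30 min room-temperature CellTiter-Glo step.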

The target in experiment [18] is Glucocorticoid receptor (Homo sapiens) (UniProt P04150). As to the kind of experiment: qHTS assay to identify small molecule agonists of the glucocorticoid receptor (GR) signaling pathway (AID 720691; active = well fitted activation curve with a large enough effect in the signal ratio in the repeat runs, not every such curve was filed as active; the % refers to the signal ratio). The method in brief:
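Agonist mode in a HeLa line carrying a GRE-controlled beta-lactamase reporter. Compounds act for 18 h at 37 C before a 2 h room-temperature FRET substrate step and fluorescence reading.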

The nature of experiment [19]: qHTS assay to test for compound auto fluorescence at 460 nm (blue) in HepG2 cell free culture (AID 720685). The method in brief: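 Compound (23 nL) or DMSO pinned into cell-free MEM with 10% FBS; blue fluorescence read at 405/460 nm excitation/emission, expressed as auto-fluorescence equivalency to triamterene.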
In experiment [20] the target is Glucocorticoid receptor (Homo sapiens) (UniProt P04150). As to the kind of experiment: qHTS assay to identify small molecule antagonists of the glucocorticoid receptor (GR) signaling pathway (AID 720692; active = well fitted inhibition curve with a large enough effect in the signal ratio in the repeat runs, not every such curve was filed as active; the % refers to the signal ratio). The method in brief:
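Cells plated, rested 4 h at 37 C/5% CO2; compounds in DMSO pin-transferred; dexamethasone added to 5 nM final; 18 h at 37 C; B/G FRET substrate added, 2 h room temperature; fluorescence measured.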

Values joined by “and” are separate entries in the source; they are usually repeats but may differ in a detail not shown here. Equal values may be shown once. Inconclusive results are not listed. Active and inactive are the calls of the source. Unless noted, calls come from the whole dose curve; as a rule, active = well fitted curve in the direction sought with a large enough effect in the repeat runs; inconclusive = weak or mixed curves; inactive = no such curve, though single readings can be large; an effect the other way counts as inactive or inconclusive.

Glucocorticoid receptor (Homo sapiens), sequence (P04150 whole entry, looked up): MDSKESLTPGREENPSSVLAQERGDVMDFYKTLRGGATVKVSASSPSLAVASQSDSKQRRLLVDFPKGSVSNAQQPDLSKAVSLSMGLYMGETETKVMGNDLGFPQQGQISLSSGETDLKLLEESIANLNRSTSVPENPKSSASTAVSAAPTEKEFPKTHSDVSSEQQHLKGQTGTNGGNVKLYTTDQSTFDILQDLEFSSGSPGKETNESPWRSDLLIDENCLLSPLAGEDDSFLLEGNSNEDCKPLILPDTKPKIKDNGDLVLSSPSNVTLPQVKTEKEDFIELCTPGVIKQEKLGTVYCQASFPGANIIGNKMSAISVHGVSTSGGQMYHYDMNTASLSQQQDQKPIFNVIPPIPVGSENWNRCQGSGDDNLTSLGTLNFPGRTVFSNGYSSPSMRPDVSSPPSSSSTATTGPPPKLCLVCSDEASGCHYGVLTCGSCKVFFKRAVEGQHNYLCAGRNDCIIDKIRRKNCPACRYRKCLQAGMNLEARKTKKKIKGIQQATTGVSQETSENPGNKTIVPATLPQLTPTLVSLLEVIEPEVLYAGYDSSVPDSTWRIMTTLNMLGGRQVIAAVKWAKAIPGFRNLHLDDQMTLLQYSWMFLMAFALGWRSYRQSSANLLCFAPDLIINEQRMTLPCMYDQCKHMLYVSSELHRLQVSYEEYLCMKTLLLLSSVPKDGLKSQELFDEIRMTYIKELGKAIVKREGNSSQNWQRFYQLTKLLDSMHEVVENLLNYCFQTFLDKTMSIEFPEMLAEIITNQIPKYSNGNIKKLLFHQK

Turning to `Oc1ccc(C2(c3ccc(O)cc3)c3ccccc3-c3ccccc32)cc1`, the Potency in experiment [1] is 61.1 µM (active); in [3] it was 172 nM (active); in [4] it was 61.1 µM (active). Moreover, the Potency result in experiment [2], in [7], in [10] and in experiment [15] was “inactive” each time. For the same compound, the outcome in experiment [5], in experiment [6], in experiment [8], in [9], in experiment [11] and in experiment [12] was inactive. Further, the call in experiment [13] and in experiment [14] was inactive.
Take `CCCCCCCCCBr`: the Potency entry in [1], in [2], in [3], in experiment [16], in experiment [17] and in experiment [7] was “inactive” in each case. In addition, the Potency result in experiment [10], in experiment [15] and in experiment [18] was “inactive” each time. The compound was called inactive in experiment [5], in experiment [6], in experiment [8], in experiment [9], in experiment [11] and in experiment [12]. The result in [13] and in [14] was inactive.
On to `CC(c1ccc(O)cc1)c1ccc(O)cc1`, for which the Potency result in experiment [1], in experiment [2], in experiment [3], in [16], in experiment [17] and in experiment [7] was “inactive” throughout. Besides, the Potency result in experiment [10], in experiment [19], in experiment [15] and in experiment [20] was “inactive” in each case. The Potency in experiment [4] is 25.6 µM (active). The compound was classed as inactive in experiment [5], in experiment [6], in [8], in experiment [9], in [11] and in [12]. Further, the outcome in experiment [13] and in [14] was inactive.
As to `O=C1NCN(c2ccccc2)C12CCN(CC1COc3ccccc3O1)CC2` (stereo unspecified), the Potency result in experiment [1], in experiment [2], in [3], in experiment [16], in [17] and in experiment [4] was “inactive” throughout. Also, the Potency entry in experiment [10], in experiment [19] and in experiment [15] was “inactive” throughout. For the same compound, the call in experiment [5], in experiment [6], in [8], in experiment [9], in experiment [11] and in experiment [12] was inactive. The outcome in experiment [13] and in [14] was inactive.
Regarding `CC(=O)OC1(c2ccccc2)CCN(CCc2ccccc2)CC1`, the Potency result in [1], in experiment [2], in [3], in experiment [16], in experiment [17] and in [7] was “inactive” in each case. Also, the Potency entry in experiment [10], in experiment [19] and in experiment [15] was “inactive” each time. For the same compound, the outcome in [5], in [6], in experiment [8], in experiment [9], in experiment [11] and in experiment [12] was inactive. Also, the compound was called inactive in experiment [13] and in experiment [14].
For `Clc1ccc(-c2ccc(Cl)c(Cl)c2Cl)c(Cl)c1Cl`, the Potency is 58.2 µM (active) in [1] and 65300 nM (active) in experiment [3]. The Potency result in experiment [2], in [7], in experiment [19] and in [15] was “inactive” in each case. Besides, the compound was classed as inactive in experiment [5], in experiment [6], in experiment [8], in [9], in experiment [11] and in [12]. Besides, the outcome in experiment [13] and in experiment [14] was inactive.
Take `Oc1ccc(C(c2ccc(O)cc2)(C(F)(F)F)C(F)(F)F)cc1`: the Potency in [1] was 60.8 µM (active) and 54.5 µM (active); in experiment [3], 68.2 µM (active) and 43.3 µM (active); in experiment [4], 2.72 µM (active) and 4.86 µM (active). Further, the Potency entry in experiment [2], in experiment [16], in experiment [17], in experiment [7], in [10] and in experiment [15] was “inactive” each time. Besides, the result in experiment [5], in experiment [6], in [8], in experiment [9], in experiment [11] and in experiment [12] was inactive. Further, the compound was classed as inactive in [13] and in [14].

The values are drawn from PubChem BioAssay (Tox21).
